Test results from the supplement of paper PMC3334620.
Over roughly 33,000 sequences, “E-score (-0.5 to 0.5)” has its median near -0.021; the highest 2% begin near 0.32. The sample as a whole holds a higher share of the highest values than the screen did.

Each sequence was assayed against T1, Zap1 (UniProt P47043) (assay: PBM E-score (8-mer binding enrichment) (E-score (-0.5 to 0.5)); higher = stronger / more preferred TF binding). Settings: protein concentration: 200 nM; construct: GST-full length.
T1 sequence: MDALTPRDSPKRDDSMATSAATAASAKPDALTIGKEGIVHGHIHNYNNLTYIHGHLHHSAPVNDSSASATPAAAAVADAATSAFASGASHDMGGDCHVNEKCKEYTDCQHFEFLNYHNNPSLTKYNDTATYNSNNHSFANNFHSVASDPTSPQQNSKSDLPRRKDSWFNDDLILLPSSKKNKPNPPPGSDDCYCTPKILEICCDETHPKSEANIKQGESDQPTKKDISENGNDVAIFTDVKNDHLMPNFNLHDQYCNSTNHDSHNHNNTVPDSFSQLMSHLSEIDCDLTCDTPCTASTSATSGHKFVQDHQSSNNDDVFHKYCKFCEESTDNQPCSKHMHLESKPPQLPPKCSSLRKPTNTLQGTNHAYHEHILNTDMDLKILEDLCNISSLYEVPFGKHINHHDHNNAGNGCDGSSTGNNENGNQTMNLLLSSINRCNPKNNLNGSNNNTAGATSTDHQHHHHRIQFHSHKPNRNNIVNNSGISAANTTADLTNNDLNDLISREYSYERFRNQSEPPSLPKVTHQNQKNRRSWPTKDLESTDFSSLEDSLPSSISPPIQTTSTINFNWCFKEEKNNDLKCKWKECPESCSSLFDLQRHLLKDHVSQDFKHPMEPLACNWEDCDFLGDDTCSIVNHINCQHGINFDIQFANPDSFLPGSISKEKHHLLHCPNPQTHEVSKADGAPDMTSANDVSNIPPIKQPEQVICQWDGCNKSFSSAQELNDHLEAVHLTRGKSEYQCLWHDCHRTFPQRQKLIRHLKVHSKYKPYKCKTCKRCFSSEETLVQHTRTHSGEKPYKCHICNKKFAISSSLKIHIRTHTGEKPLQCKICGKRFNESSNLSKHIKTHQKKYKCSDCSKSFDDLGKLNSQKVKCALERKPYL
Description: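 Universal 'all 10-mer' protein binding microarrays (Agilent AMADID 015681) probed with GST-tagged S. cerevisiae TFs (full-length or DBD) made by in vitro transcription/translation (PURExpress), about 100-200 nM. Bound TF was detected with fluorescent anti-GST. Each ungapped 8-mer (which stands for itself and its reverse complement) is scored by the PBM enrichment score (E-score), a modified Wilcoxon-Mann-Whitney statistic from -0.5 to +0.5, computed with the Universal PBM Analysis Suite. Scale: above 0.35 generally sequence-specific binding.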

Row | Sequence | PBM E-score
1 | CGGGTTGC | 0.18
2 | CCTTATAC | 0.0827
3 | ATTTAACA | -0.0688
4 | CGTACCAA | -0.0153
5 | CCATAAAA | 0.12
6 | AAAACCCT | 0.362
7 | TACCCCAA | 0.363
8 | CAAACCAC | 0.0159
9 | GAACCCCA | 0.291
10 | CTCGTAAG | 0.215
11 | ACACTTAT | -0.101
12 | GCCGCAAC | 0.218
13 | GCCGGTGA | 0.0983
14 | CCACCCAC | 0.263
15 | AACTTTAT | 0.0578
16 | CCAGGTAA | 0.041
17 | ATCCTGAG | -0.0542
18 | GGAACACC | 0.105
19 | GGCAAATA | -0.0519
20 | AACCTTAT | 0.312
21 | AGCGACGC | -0.162
22 | CGAATTCG | -0.233
23 | CGATGCCG | -0.11
24 | ACCCTTAT | 0.404
25 | GCGGTCAC | 0.313
26 | CTTAATCC | -0.131

Row | Sequence | PBM E-score
27 | ACTAACCC | 0.271
28 | GGCTAGCC | -0.248
29 | CAATGAGC | -0.126
30 | CGGTTTCA | 0.03
31 | TCTAGGCA | -0.0489
32 | TGAACCCA | 0.242
33 | TCTCGCCA | -0.206
34 | GGGTTGCA | 0.352
35 | ACAAAGGG | 0.0567
36 | CCCATTAA | -0.0317
37 | ATAACCGG | 0.387
38 | CAACCCCG | 0.211
39 | GACCCTTA | 0.376
40 | ATAAGGTC | 0.184
41 | GGTTACAC | 0.403
42 | ATAACCCA | 0.472
43 | CCTTGACG | 0.115
44 | ACAACCTG | 0.23
45 | TACCGCGA | 0.328
46 | AACTGCCG | -0.0311
47 | GAACCATA | 0.206
48 | CGGTACAG | 0.12
49 | ACGGATGG | -0.0981
50 | GTTCTTAA | 0.0134
51 | AATACCCC | 0.237
52 | CCCTTAAG | 0.335

Row | Sequence | PBM E-score
53 | CCGTTACA | 0.061
54 | AAAAACTT | 0.0552
55 | CCCATCTA | -0.0762
56 | CGTACCCA | -0.0471
57 | TCCATAAA | 0.061
58 | AGAGCAAT | -0.181
59 | AACGACCT | 0.211
60 | GGCCAGCC | -0.142
61 | ACCCAGGG | 0.0854
62 | ACGTCTAG | -0.0284
63 | ACAGGTTC | -0.12
64 | CCCCTCCC | 0.0739
65 | AGCGGTTA | 0.405
66 | GGGGTGAA | 0.0494
67 | GCGCATGA | -0.185
68 | ACCCTAGT | 0.411
69 | ACAAAGGT | 0.352
70 | CCTCTCGC | -0.108
71 | AGGGTTCG | 0.0919
72 | TAAGGTAA | 0.271
73 | GTGTTGAA | -0.0764
74 | GTACCCTA | 0.413
75 | ACAGCAAC | -0.00827
76 | CCCCTAGC | -0.167
77 | GAAACCGC | 0.15
78 | ACCCTTGC | 0.381

Row | Sequence | PBM E-score
79 | AACTTAAC | 0.244
80 | ACCACAAA | 0.35
81 | AGCCCTAA | -0.00909
82 | AACCCCAA | 0.377
83 | AATTAATA | 0.332
84 | GAGGTACA | 0.155
85 | CTATAACC | 0.446
86 | CTGGAGGA | -0.216
87 | AGGTATCA | 0.116
88 | CGGGTCGC | 0.0356
89 | AGGTTAGG | 0.348
90 | AAGTTGCG | 0.0515
91 | CTATAACA | -0.0126
92 | CCGGGTAA | 0.246
93 | CTACTCGC | -0.18
94 | CCAAAAAG | 0.248
95 | CGTAACAA | 0.201
96 | AGACCCTG | 0.253
97 | ACAACCGC | 0.285
98 | CAGGGTAG | 0.306
99 | TAGACTGA | -0.182
100 | AGTGCACG | -0.151
101 | GTCGTAAC | 0.256
102 | ACAAAAGC | -0.0458
103 | ATTGTGGC | 0.0557
104 | AATAACGG | 0.169

Row | Sequence | PBM E-score
105 | CCTTAAAC | 0.143
106 | CGGGTCAC | 0.374
107 | CCGAGCAC | -0.0385
108 | GGAGTTAC | 0.137
109 | AGCATCTA | -0.248
110 | CATAACGG | -0.0515
111 | AACTGGCG | -0.0757
112 | ATATCCTG | 0.103
113 | CCTTAAGG | 0.411
114 | AAAAGTCG | -0.033
115 | TAACCACA | 0.417
116 | CCTTAGAA | 0.211
117 | GACCCTCA | 0.189
118 | CTAACCCA | 0.326
119 | CGTAGCGA | -0.251
120 | GCCACACA | -0.0586
121 | CCCAATTC | 0.157
122 | AATAACCC | 0.466
123 | AACCCTCA | 0.383
124 | GCATAACA | 0.0518
125 | TTACACAA | 0.21
126 | AAACCTAC | 0.194
127 | GGTCATTA | 0.321
128 | GACCCCTC | 0.138
129 | CTTATTTA | 0.0152
130 | ACCAGTTA | 0.206

Row | Sequence | PBM E-score
131 | GAGTCACC | 0.0467
132 | CGAATCGA | 0.00445
133 | ACGTTACT | 0.143
134 | ACACCCTA | 0.335
135 | GAGACCTC | 0.0168
136 | GGCGGTCA | 0.12
137 | CGCGTCGC | -0.204
138 | GGCCTCTA | 0.0229
139 | AAGGTTCA | 0.054
140 | GAAACCCA | 0.246
141 | ACCTTGGC | 0.106
142 | CCCCTACA | -0.0402
143 | ACTATGGA | -0.0878
144 | AACGGGTA | 0.375
145 | ACTGTCGA | -0.0508
146 | GAGATCCA | -0.0613
147 | TAACCCTA | 0.462
148 | AGGTCAGG | 0.141
149 | AGTTGGTC | 0.0383
150 | TTAACCAA | 0.317
151 | AGAAGCTA | -0.265
152 | CTGACCTC | 0.194
153 | ATTTGTCC | -0.0674
154 | ACTATCGC | -0.0428
155 | GGGTTAAC | 0.403
156 | CCCCTTAG | 0.107

Row | Sequence | PBM E-score
157 | CGGTCACG | 0.203
158 | ACTAGATA | 0.115
159 | GGTACCTA | 0.398
160 | AGCAGCCT | -0.168
161 | ATGGTTGG | -0.0414
162 | CGGTCTAC | -0.149
163 | AATGAATG | 0.0096
164 | CCGCCCCC | -0.343
165 | CGTACGAC | -0.126
166 | AGGTCACG | 0.406
167 | AAGGTAGC | 0.307
168 | ACAGGGGG | -0.225
169 | AGGTTGTC | 0.242
170 | ATGTCACG | -0.195
171 | AAAGGTGA | 0.25
172 | TACCCCGA | 0.34
173 | ACCCTCAA | 0.361
174 | AGGTTAGA | 0.185
175 | AAAAGGGT | 0.386
176 | AACCCTAA | 0.452
